TSHR antagonist – blocks TSH signaling through the human TSH receptor | AID 504810 | activity change, negative = inhibition, % at 11.5 µM | hit rate 0.2% among 330,000 | P16473 | TSHR-expressing cells, TSH-stimulated cAMP HTRF, 2 h; hits give low values;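 active = activity change below a set negative limit, meaning inhibition stronger than a set level, cut at about -70% in these data; inconclusive = activity change between two set negative limits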; also: % is scaled to controls: 0 for no effect and ±100 for the full control effect
Target sequence (P16473 whole entry, looked up): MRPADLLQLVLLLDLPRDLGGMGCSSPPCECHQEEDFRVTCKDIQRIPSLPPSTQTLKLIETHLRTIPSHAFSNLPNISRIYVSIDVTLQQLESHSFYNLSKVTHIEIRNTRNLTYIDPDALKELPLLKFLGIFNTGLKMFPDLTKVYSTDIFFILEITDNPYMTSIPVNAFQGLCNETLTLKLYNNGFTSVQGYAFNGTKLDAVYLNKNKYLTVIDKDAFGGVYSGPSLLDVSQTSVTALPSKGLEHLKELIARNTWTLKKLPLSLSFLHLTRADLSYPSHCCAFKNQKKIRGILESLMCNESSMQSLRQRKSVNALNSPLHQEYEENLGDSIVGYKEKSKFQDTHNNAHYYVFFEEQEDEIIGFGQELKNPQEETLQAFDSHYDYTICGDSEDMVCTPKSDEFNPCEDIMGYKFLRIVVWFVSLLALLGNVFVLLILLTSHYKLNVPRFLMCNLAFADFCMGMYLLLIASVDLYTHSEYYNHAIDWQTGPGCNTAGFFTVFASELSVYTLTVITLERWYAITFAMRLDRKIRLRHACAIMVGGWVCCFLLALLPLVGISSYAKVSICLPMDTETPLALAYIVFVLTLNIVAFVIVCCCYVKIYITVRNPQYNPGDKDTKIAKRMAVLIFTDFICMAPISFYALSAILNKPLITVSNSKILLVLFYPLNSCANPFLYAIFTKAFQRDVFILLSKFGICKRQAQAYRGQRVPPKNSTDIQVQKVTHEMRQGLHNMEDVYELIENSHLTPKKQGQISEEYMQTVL
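Competitive HTRF cAMP read-out (cryptate anti-cAMP antibody, cAMP-d2; 30 min, room temperature) in freshly harvested TSHR cells. Compounds added before TSH at EC80 (4nM final), followed by 2 hours' incubation at 37 deg C.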
S-ASM inh – human S-ASM enzyme inhibition; P17405; placental ASM, HMU-PC fluorogenic substrate, 60 min; Potency, µM (highest dose often 57.5 µM), without a hit: at the highest dose activity change, negative = inhibition, usual class: inhibitors; hit rate 0.006% among 340,000; active = well fitted inhibition curve with a large enough effect; inconclusive = small, poorly fitted or top-dose-only effect; inactive = no such curve, though single readings can be large or run the other way; also: potency is read from the fitted curve at half-maximal effect
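qHTS format. ASM enzyme prepared from human placenta hydrolyses the fluorogenic substrate HMU-PC0 (9 uM final) over 60 min at 37 °C after a 10 min compound preincubation.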
gsp ag – activates gsp, the McCune-Albright syndrome mutation. gsp mutant cells, cAMP HTRF, 30 min. hit rate 0.13% among 340,000. Potency, µM (doses to about 76.9 µM), for the others: at the highest dose activation (cAMP increase), usual class: activators. AID 624287; active = well fitted activation curve with a large enough effect; inconclusive = small, poorly fitted or top-dose-only effect, or another doubt; inactive = no such curve, though single readings can be large or run the other way; cell line not stated here;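 also: phosphodiesterase inhibitor Ro 20-1724 added with compounds to block cAMP breakdown; potency is read from the fitted curve at half-maximal effect; nearly all actives have a fitted effect of over 60% in size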
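Cells stably selected in G418 were plated at 2000/well, grown 16-24 hr, then given compounds in DMSO with the PDE inhibitor […] (300 uM solution added) for 30 min at 37C; cAMP was read by HTRF.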
gsp antag – antagonists of gsp mutant (McCune-Albright syndrome); gsp-mutant cells, cAMP HTRF, 30 min; Potency, µM (top dose mostly 76.9 µM), inactives show at the highest dose activity change, negative = inhibition, actives largely listed as inhibitors; hit rate 0.4% among 340,000; calls by dose curve; cell line not stated here;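 also: intracellular cAMP measured with PDE inhibitor Ro 20-1724 present during compound exposure; potency is read from the fitted curve at half-maximal effect; % is scaled to controls: 0 for no effect and ±100 for the full control effect; nearly all actives have a fitted effect of over 65% in size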
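HTRF cAMP read-out (cAMP-d2 plus anti-cAMP antibody-K in lysis buffer, 30 min RT). Before lysis, cells are exposed to compounds with […] for 30 min at 37C in DPBS containing Ca/Mg, BSA and Tween 20.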
* = called active by the depositor; i = inactive; u = inconclusive; x = no result shown; [ ] = another dose, or the depositor's remark. Most compounds without a hit are left out; they make up all but 0.63% or so of the library.

SMILES | TSHR antagonist | S-ASM inh | gsp ag | gsp antag
O=[N+]([O-])c1cccc(S(=O)(=O)Nc2nc3ccccc3nc2Nc2cccc(S(=O)(=O)N3CCCCC3)c2)c1 | u | -0.6% | -15.6% | 17.8µM*
CCCCOc1ccc(/C(O)=C2/C(=O)C(=O)N(Cc3cccnc3)C2c2ccncc2)c(C)c1 (stereo unspecified) | 8.7 | -1.6% | 11.2µM* | 17.2%
COc1cc(C(=O)NCCNC(=O)c2cnccn2)cc(OC)c1OC | -81.8* | 27.5% | 11.3%[15.4 µM] | 9.7%
CCCN(CCC)C(=O)CSc1nc2c(sc(=S)n2-c2ccc(OCC)cc2)c(=O)[nH]1 | -25.8 | -3.2% | 8.9%[15.4 µM] | 14.1µM*
CC(C)c1nnc(NC(=O)c2nc(S(=O)(=O)Cc3ccccc3)ncc2Cl)s1 | u | -1.9% | -3.1%[15.4 µM] | 25.1µM*
CCc1ccccc1Nc1nn2c(=O)c3ccc(C(=O)NCCCOC(C)C)cc3nc2s1 | -5.2 | x | x | x
COc1ccc(-c2cncnc2-c2ccc(OC)cc2O)cc1 | -3.5 | 1.8% | 23.6% | -20.1%
Cc1cc(C(=O)N2CCCC(N3CCN(c4cccc(C(F)(F)F)c4)CC3)C2)no1 (stereo unspecified) | 3.2 | -3.1% | -39.9% | 4.3%
COc1ccccc1NC(=O)CSc1nc(=O)n2cc(C)ccc2n1 | 3.9 | 2.3% | 17.8µM* | 15.4%
CC(=O)c1c(C)oc2ccc(NS(=O)(=O)c3ccc(F)cc3C)cc12 | -14.9 | -8.3% | 12.0%[15.4 µM] | 25.1µM*
CCc1nnc(NC(=O)C2(C)COC(c3ccc(OC)cc3)OC2)s1 (stereo unspecified) | 18.9 | 3.3% | -1.1%[15.4 µM] | -7.7%
CS(=O)c1nc(-c2ccc(Br)cc2)cc(-c2ccccc2)c1C#N (stereo unspecified) | -73.4* | -13.0% | -3.2% | -1.7%
CC1(C)CC(=O)C2=C(C1)c1c(ccc3ccccc13)NC2c1ccc(C(=O)O)cc1 (stereo unspecified) | -2.1 | i | -1.1% | -24.0%
CCn1c2ccccc2c2cc(/C=N/n3cn[nH]c3=S)ccc21 | -10.0 | 8.8% | 41.3% | u
Cn1ccc2cc(-c3ccc4ncnc(NCc5cccc(F)c5)c4c3)ccc21 | -6.3 | x | x | x
O=C(CCc1nnc2n(Cc3ccc(Cl)cc3)c(=O)c3ccccc3n12)N1CCN(c2ccccn2)CC1 | -133.6* | -13.4% | u | -12.0%
COc1cc(/C=C2/C(=N)N3C(c4ccccc4)=CSC3=NC2=O)ccc1OCC(=O)O | -5.7 | 2.51µM* | 22.9% | -1.8%
CC(C)N1CCNCC1 | -8.2 | 4.1% | -27.4% | 8.9%
CC1(C)CC(=O)C2=C(C1)c1c(ccc3ccccc13)NC2c1cc([N+](=O)[O-])cc([N+](=O)[O-])c1O (stereo unspecified) | -22.0 | 5.8% | -10.1%[15.4 µM] | 31.6µM*
C[C@H]1CN([C@@H](C)CO)C(=O)c2cc(Br)cnc2O[C@H]1CN(C)C(=O)c1cnccn1 | x | x | 11.2µM* | x
Fc1cccc(Cl)c1C1Nc2cccc3cccc(c23)N1 | -16.6 | -6.8% | -14.2% | -10.7%
Cc1ccc(-n2c3nc(=O)[nH]c(=O)c-3cc3c(C)nn(-c4ccccc4)c32)c(C)c1 | 0.9 | i | -13.0%[15.4 µM] | 50.1µM*
O=S(=O)(c1cccc(Br)c1)N1CCN(c2ccnc3cc(Cl)ccc23)CC1 | -25.7 | -6.6% | 1.5%[15.4 µM] | -19.6%
O=C(N=C1SC2CS(=O)(=O)CC2N1c1ccc(F)cc1)C1CC1 (stereo unspecified) | -109.2* | 2.7% | u | 9.6%
N#Cc1c(C(F)(F)F)cc(-c2cccc(Cl)c2)[nH]c1=O | -40.0 | i | 4.4% | 35.5µM*
SMILES | TSHR antagonist | S-ASM inh | gsp ag | gsp antag
CC(=O)c1cccc(NC(=O)c2ccc3c(c2)CCCC3)c1 | -130.6* | -1.6% | -28.2% | -29.1%
CCOc1ncccc1C(=O)OCc1csc(CC(=O)Nc2ccccc2C)n1 | -4.8 | -3.7% | -12.0% | 8.4%
Cc1cccc(CC(=O)NCC(=O)NCc2cc(=O)n(C)c(=O)n2C)c1 | -89.9* | 4.1% | u | 19.6%
CN1CCC2(CCN3CCc4c(oc5ccccc45)C3C2)N(C)C1=O (stereo unspecified) | -15.8 | x | x | x
CC(=O)N1c2c(cc(Br)cc2S(=O)(=O)NCc2ccc(C)cc2)CC1C (stereo unspecified) | -13.8 | -0.8% | 11.6%[15.4 µM] | 35.5µM*
CCOc1ccc(/C(O)=C2/C(=O)C(=O)N(CCOCCO)C2c2cccnc2)cc1 (stereo unspecified) | 1.9 | -2.8% | 12.6µM* | 18.3%
CCn1c2ccccc2c2cc(/C=N/n3c(-c4cc(C)[nH]n4)n[nH]c3=S)ccc21 | -21.0 | 12.7% | -1.4%[15.4 µM] | 35.5µM*
CCCc1nnc(NC(=O)c2nc(S(=O)(=O)Cc3ccc(C)cc3)ncc2Cl)s1 | -40.7 | 0.2% | -11.2% | 28.2µM*
COc1ccc(CNS(=O)(=O)c2cc(Br)cc3c2N(C(C)=O)C(C)C3)cc1 (stereo unspecified) | -5.1 | 1.4% | -3.9%[15.4 µM] | 0.0%
N#Cc1cccc(S(=O)(=O)N2CCN(c3ccnc4cc(Cl)ccc34)CC2)c1 | -4.6 | -2.3% | -32.3% | 25.1µM*
COc1ccc(-c2cn3cccnc3n2)cc1NC(=O)Nc1cc(C)ccc1C | -0.7 | x | x | x
Clc1cccc(Cl)c1C1Nc2cccc3cccc(c23)N1 | -70.5* | -12.6% | 33.0% | -23.8%
O=C(O)c1ccc(-c2ccc(OS(=O)(=O)c3ccccc3F)cc2)cc1 | -13.2 | -0.2% | -2.6%[15.4 µM] | -10.5%
O=S(=O)(Nc1nc2ccccc2nc1Cl)c1ccc(Cl)cc1 | -4.8 | 49.1% | 13.5%[15.4 µM] | -7.0%
CC(=O)NS(=O)(=O)c1ccc(N=c2ssc3c2-c2cc(C)c(C)cc2NC3(C)C)cc1 | -16.7 | -8.4% | -16.9%[15.4 µM] | 14.1µM*
NC(=O)C1CCN(c2nc(-c3cccc4ccccc34)cs2)CC1 | 3.8 | x | x | x
C[C@@H]1CCCCO[C@H](CN(C)Cc2ccccc2)[C@@H](C)CN([C@H](C)CO)C(=O)c2cc(NC(=O)c3ccccc3)ccc2O1 | x | x | 6.8% | x
CCN(C[C@H]1N[C@@](CC)(C(=O)OC)[C@H]2C(=O)N(C)C(=O)[C@@H]12)C(=O)NC(C)C | 2.6 | 5.1% | x | 4.7%
CCOC(=O)C1CN(S(=O)(=O)c2cccs2)c2ccc(CC(=O)OC)cc2O1 (stereo unspecified) | -27.6 | -3.4% | 40.3% | -7.0%
COc1ccc(C2=CN3CCCCC3CC2=O)cc1OC (stereo unspecified) | -5.5 | -1.7% | x | -2.8%
CCc1ccc(NC(=O)Cn2nnc(C(=O)NCc3ccco3)c2N)cc1 | 26.3 | -0.3% | u | 6.1%
CN1C(=O)CSc2ccc(NC(=O)N3CCN(c4ccccn4)CC3)cc21 | 6.5 | 1.9% | -1.4% | 8.6%
COc1ccc2c(c1)c(CC(=O)NCc1cc([N+](=O)[O-])ccc1O)c(C)n2C(=O)c1ccc(Cl)cc1 | u | -20.4% | 7.9% | 35.5µM*
CCc1ccc(NC(=O)c2ccc(-n3cncn3)c([N+](=O)[O-])c2)cc1 | x | x | 8.9% | 50.1µM*
O=C(N1CCC(n2nc(-c3ccccc3)oc2=O)CC1)C1(c2ccccc2)CC1 | 7.9 | -0.4% | -27.2% | -21.3%
Cc1csc(Sc2nc3c(c(=O)[nH]c(=O)n3C)n2Cc2ccccc2Cl)n1 | 25.1 | 4.1% | 0.7% | 39.8µM*
O=C1CCC(C(=O)N2CCCC(N3CCN(c4cccc(C(F)(F)F)c4)CC3)C2)=NN1 (stereo unspecified) | 6.1 | 1.0% | 4.47µM* | 5.0%
NC(=O)C1CCN(c2nc(-c3cccc(Br)c3)cs2)CC1 | -7.0 | x | x | x
CC(C)CCn1c(=O)c2ccccc2n2c(CCC(=O)NCC3CCCO3)nnc12 (stereo unspecified) | -11.3 | -2.7% | 31.6µM* | 6.5%
Cc1cc(OCC(C)C)ccc1/C(O)=C1/C(=O)C(=O)N(Cc2cccnc2)C1c1ccncc1 (stereo unspecified) | 18.5 | -1.5% | 5.62µM* | 14.1%

High-throughput results as filed in PubChem BioAssay.
